# From PubChem
# An excerpt weighted towards active compounds, which were near 0.97% of everything screened.
# S1P4 ag: human S1P4 receptor agonism; S1P4-expressing cell line, agonist reporter assay; activation, % at 4.98 µM; O95977; actives 0.35% (n = 220,000); AID 1509; in the data active = activation above about 11%;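 note: 0% = DMSO vehicle and 100% = reference agonist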
# S1P3 antagonist: S1P3 (human) receptor antagonism; Q99500; CHO S1P3 NFAT-BLA reporter, FRET fluorescence, antagonist mode; inhibition, % at 4.98 µM; actives 0.27% (n = 170,000);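 active = inhibition above the plate cutoff, the mean inhibition of test wells on that plate plus 3 SD, cut at about 28% in these data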;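 note: cells challenged with S1P at its EC80 of 0.8 µM; blue over green emission ratio from cleaved BLA substrate after 4 h stimulation; 0% = S1P-stimulated wells and 100% = unstimulated DMSO-only wells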
# AI-2 QS modul: Vibrio harveyi AI-2 quorum sensing modulation; activity change, % at 7.5 µM; actives 0.4% (n = 300,000); Vibrio harveyi JMH597 AI-2 luminescence/OD600 ratio, 9 h; active compounds read low; strain lacks LuxN and CqsS sensors; 0 = neutral-control median; in the data active = activity change below about -75%, passing the limit was not always enough; inconclusive = no clear call, values can overlap the other calls;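 note: luminescence divided by OD600 gain over 9 h not by final OD600 alone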
# Hsp70 activator: switches on Hsp70 transcription; HeLa Hsp70 promoter luciferase reporter, luminescence; scaled: vehicle 0, proteasome-inhibitor control 100%; activation, % at 10 µM; actives 0.04% (n = 200,000);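 active = activation above the mean across all tested compounds plus 3 SD, cutoff set per campaign, cut at about 5.5% in these data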;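 note: 100% = MG132 at 30 µM as the positive control and 0% = DMSO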
# S1P4 antag: antagonists of human S1P4 receptor | S1P4-expressing cells, antagonist mode, reporter read-out | inhibition, % at 4.98 µM | AID 1510 | actives 0.26% (n = 220,000); in the data active = inhibition above about 29%;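 note: 0% = wells stimulated with agonist and 100% = vehicle wells without agonist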
# S1P4 antag conf: human S1P4 antagonism, confirmation. shares compounds with S1P4 antag. S1P4-expressing cell line, antagonist mode, reporter read-out. inhibition, % at 4.98 µM. actives 71% (n = 520). AID 1524; in the data active = inhibition above about 30%
# S1P1 antagonist: counter-screen for S1P4 antagonists: antagonists of human S1P1. shares compounds with S1P4 antag. cell-based S1P1 antagonist counterscreen, inhibition. inhibition, % at 4.98 µM. actives 37% (n = 520). AID 1564; in the data active = inhibition above about 40%;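 note: receptor stimulated with S1P near its EC80; 0% = agonist stimulated wells and 100% = vehicle only wells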
# Target sequence (P21453 whole entry, looked up): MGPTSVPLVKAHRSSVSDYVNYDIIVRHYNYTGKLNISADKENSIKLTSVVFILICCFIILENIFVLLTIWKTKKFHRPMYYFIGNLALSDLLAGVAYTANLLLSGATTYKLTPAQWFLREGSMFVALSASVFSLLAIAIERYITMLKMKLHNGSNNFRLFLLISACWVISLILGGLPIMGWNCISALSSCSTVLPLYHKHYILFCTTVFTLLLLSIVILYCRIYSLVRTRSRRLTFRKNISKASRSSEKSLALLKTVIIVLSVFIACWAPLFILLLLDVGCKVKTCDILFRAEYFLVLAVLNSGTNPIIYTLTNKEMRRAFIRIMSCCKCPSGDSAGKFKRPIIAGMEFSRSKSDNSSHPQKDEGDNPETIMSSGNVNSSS
# An asterisk follows results filed as active; ? = inconclusive; . = no result given.
SMILES,S1P4 ag,S1P3 antagonist,AI-2 QS modul,Hsp70 activator,S1P4 antag,S1P4 antag conf,S1P1 antagonist
COC(=O)c1ccc(NC(=O)c2cccc(NC(=O)c3ccccc3)c2)cc1,.,.,16,.,.,.,.
N#Cc1ccc(/C=C/C(=O)c2ccccc2)cc1,-1,1,19,.,86*,90*,22
Cc1ccc(NC(=O)CN(C)C(=O)Cn2ncc(Cl)c(Cl)c2=O)cc1,1,5,30,0,82*,106*,79*
Oc1ccccc1C1CC(c2cccs2)=NC(c2ccc(Cl)cc2)N1 (stereo not drawn),0,-6,25,0,46*,21,12
Cc1ccc2cc(/C=C/C(=O)c3ccco3)c(Cl)nc2c1,-1,1,3,.,37*,68*,0
COc1cc2c3nnc(-c4ccccc4)c-3cn(Cc3ccccc3F)c2cc1OC,-5,11,18,0,84*,86*,128*
Cc1cc(C)c(S(N)(=O)=O)c(C)c1N(C)S(=O)(=O)c1ccc(Cl)cc1,.,.,43,.,.,.,.
Cc1ccc(S(=O)(=O)NCc2ccccn2)c(C)c1C,.,.,6,.,.,.,.
Cc1ccccc1CS(=O)(=O)c1nnc([C@H](CC(C)C)NC(=O)OC(C)(C)C)o1,-5,-7,16,0,86*,113*,33
O=C(CSc1nc(C2CCCCC2)n(-c2ccccc2)n1)NCCN1C(=O)CSC1=O,-1,-16,31,0,-34,.,.
CCOc1ccc(C(C)=O)cc1N1C(=O)C2C3C=CC(O3)C2C1=O (stereo not drawn),-2,5,19,0,53*,19,-2
CCc1ccc(CN(Cc2cccnc2)C(=O)/C=C/c2ccc(OC)cc2)cc1,.,.,3,.,.,.,.
CCOC(=O)C1=C(C)N=C2SC(C(=O)OC)=CC(=O)N2C1c1ccc(OC)cc1 (stereo not drawn),0,10,3,0,46*,17,6
CCOC(=O)c1sc(-c2ccc(C(F)(F)F)cc2)nc1O,1,22,34,.,38*,34*,23
COc1ccc(C(=O)Nc2c(N)nc(SCC(=O)c3ccccc3)[nH]c2=O)cc1,.,.,4,.,.,.,.
CCCCOc1ccccc1C(=O)NCCCC(=O)O,-6,.,25,0,35*,-3,-2
CN(NC(=O)Nc1ccc(Cl)cc1)c1c(Cl)c(Cl)nn1C,-3,-19,37,0,53*,47*,6
COc1ccc(C=C(c2nc3ccccc3s2)c2nc3ccccc3s2)cc1O,2,-12,36,0,29*,58*,16
COc1ccc(C(=O)OCC(=O)NC(C)(C)C)cc1[N+](=O)[O-],1,6,22,-1,-23,.,.
COc1ccc(NC(=O)c2cnc(SC)nc2)cc1,.,.,3,.,.,.,.
CC(=O)Cn1ncc(Br)c(Br)c1=O,-2,-6,2,1,33*,111*,51*
N#CC1=C(N)Oc2n[nH]c(-c3ccccc3)c2C12C(=O)Nc1ccccc12 (stereo not drawn),-1,.,22,0,-13,.,.
CCCOc1cccc(C(=O)Nc2ccc3c(c2)OCCO3)c1,.,.,2,.,.,.,.
CCOC(=O)C1=NN(c2ccc(C)cc2)CC1C(=O)OC (stereo not drawn),1,0,23,0,-13,.,.
Cc1ccc(C(=O)Nc2nc3ccccc3n2CCN2CCCC2)cc1,-3,-4,0,0,31*,8,-11
CCCN1CCCc2ccccc21,-1,.,15,0,3,.,.
CCC(C)(C)NC(=O)C1CCCN(S(=O)(=O)c2ccc3c(c2)CC(C)N3C(=O)C2CC2)C1 (stereo not drawn),.,.,20,.,.,.,.
COc1cccc(-n2nc(C#N)c(Cl)cc2=O)c1,-3,-13,-45,1,94*,104*,0
O=C(CNC(=O)c1[nH]cnc1C(=O)NC(c1ccccc1)c1ccccc1)OCc1ccccc1,.,.,24,.,.,.,.
O=C(Nc1cccc(S(=O)(=O)N2CCCCC2)c1)c1ccc([N+](=O)[O-])o1,-4,-15,84,1,54*,95*,19
